Reference: PubChem BioAssay AID1159580 (chemical genetic matrix, 2015)
Screen size: about 5,500 compounds; about 2,000 (36%) were called active. About 18% were inconclusive and are not listed. Cut-off read from the data, not from the text of the source: active = normalized growth mostly below about 0.91 (no sharp cut-off); inconclusive = no clear call, values can overlap the other calls; inactive = mostly above about 0.92. The list shows a part of the results.

Assay: chemical genetic growth profiling, strain panel (AID 1159580);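 note: tested at 20 µM; growth read once vehicle control cultures reached saturation at 30 °C; 1 = growth at the plate median or of vehicle wells; lower values mean less growth of the strain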
Conditions: S. cerevisiae deletion strains, growth OD

Measured: normalized growth

CC(=O)Nc1ccc(S(=O)(=O)Nc2ncccn2)cc1
inactive: locus YAL013W, strain DEP1, stronger effect = lower value 1.01 | locus YBR229C, strain ROT2, stronger effect = lower value 0.992 | locus YCL061C, strain MRC1, stronger effect = lower value 1.02 | locus YDL101C, strain DUN1, stronger effect = lower value 0.995 | locus YDL134C, strain PPH21, stronger effect = lower value 0.997 | locus YDR150W, strain NUM1, stronger effect = lower value 0.921 | locus YEL061C, strain CIN8, stronger effect = lower value 1.01 | locus YGR078C, strain PAC10, stronger effect = lower value 1 | locus YHR030C, strain SLT2, stronger effect = lower value 1.08 | locus YHR087W, strain rtc3, stronger effect = lower value 0.987 | locus YJR043C, strain POL32, stronger effect = lower value 1.01 | locus YJR075W, strain HOC1, stronger effect = lower value 0.994 | locus YLR039C, strain RIC1, stronger effect = lower value 1.02 | locus YLR058C, strain SHM2 (second series), stronger effect = lower value 1.03 | locus YLR085C, strain ARP6, stronger effect = lower value 0.958 | locus YLR262C, strain YPT6, stronger effect = lower value 1.13 | locus YML094W, strain GIM5, stronger effect = lower value 0.981 | locus YMR219W, strain ESC1, stronger effect = lower value 1 | locus YMR263W, strain SAP30, stronger effect = lower value 1 | locus YMR307W, strain GAS1, stronger effect = lower value 0.919 | locus YNL153C, strain GIM3, stronger effect = lower value 1.01 | locus YNL298W, strain CLA4 (second series), stronger effect = lower value 1 | locus YNL322C, strain KRE1, stronger effect = lower value 0.999 | locus YNR030W, strain Alg12, stronger effect = lower value 1.01 | locus YPL055C, strain LGE1, stronger effect = lower value 0.92 | locus YPL241C, strain CIN2, stronger effect = lower value 0.963 | locus YPR135W, strain CTF4, stronger effect = lower value 1.08
